This is part of a sample that, as a whole, favours compounds with a hit. Of some 79,000 tested, about 15% had one in any assay. The source made the active and inactive calls. No stated cut-off is given here; in the data, active means growth inhibition above about 70%; inactive means the rest.
experiment: NCI Yeast Anticancer Drug Screen. Data for the rad50 strain (AID 155);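 further: 0% = growth of vehicle-only cultures of the same strain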; conditions: S. cerevisiae rad50 strain growth inhibition; at 5.0 µM (retest, dose inferred, filed as 0.5); active compounds read high
Procedure, shortened: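 Vehicle-treated cultures provide the reference for the growth inhibition reported for compound-exposed, repair-deficient yeast.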

SMILES	growth inhibition
O=C(c1ccc(Br)cc1)C1C(c2ccccc2)N1C1CCCCC1 (centres undefined)	1% (inactive)
Cc1cccc2cc3ccccc3c[n+]12	5% (inactive)
Cc1ccc(P(=O)(c2ccc(C)cc2)c2ccc(C)cc2)cc1.Cc1ccc(P(=O)(c2ccc(C)cc2)c2ccc(C)cc2)cc1.[Cl][Sn]([Cl])([Cl])[Cl]	4% (inactive)
c1ccc(P(CCP(c2ccccc2)c2ccccc2)CCP(c2ccccc2)c2ccccc2)cc1	98% (active)
O=[N+]([O-])c1cc2c([N+](=O)[O-])cccc2o1	15% (inactive)
O=C1CCC[N]1[Hg][N]1CCCC1=O	44% (inactive)
Oc1c(Cl)c(Cl)c(Cl)c(Cl)c1Cl.[Cu+2]	23% (inactive)
ClCCN(CCCl)c1ccc(C=NCCCCN=Cc2ccc(N(CCCl)CCCl)cc2)cc1	3% (inactive)
CC(C(=O)C1CCCCC1)[n+]1ccccc1 (centres undefined)	1% (inactive)
CN(C)CC1CCCCC1=O (centres undefined)	-169% (inactive)
CSc1nncc(=O)[nH]1.[Hg]	99% (active)
CNC(=O)N1CN(c2ccccc2)C2(CCN(CCCC(=O)c3ccc(F)cc3)CC2)C1=O	-7% (inactive)
O=C(OCc1ccccc1)C(C(Cl)c1ccccc1)N(Cc1ccccc1)Cc1ccccc1 (centres undefined)	-2% (inactive)
O=C1C=C(Cl)C(=O)C=C1Cl	17% (inactive)
CC(=O)[O][Hg][c]1ccccc1N	36% (inactive)
CCOP(=O)(Cc1cccc2ccccc12)OCC	5% (inactive)
Nc1c(Cl)cccc1C(=O)O	3% (inactive)
CC(=O)O[C@H]1CC[C@H]2[C@@H]3CCC4=CC(=O)CC[C@@H]4[C@H]3CC[C@]12C	2% (inactive)
C1CC[N-]CC1.CC(=N\O)/C(C)=N/O.CC(=N\O)/C(C)=N/O.OC1[CH-]CCCC1.[Co+2]	22% (inactive)
c1ccc(C(C(=Nc2ccc(Cc3ccc(N=C(C(c4ccccc4)c4ccccc4)N4CC4)cc3)cc2)N2CC2)c2ccccc2)cc1	5% (inactive)

SMILES	growth inhibition
CCN(Cc1ccccc1)CC(O)c1ccc(Cl)c(Cl)c1 (centres undefined)	-3% (inactive)
CC(=O)OC1C(O)C(C)OC(OC2C(OC(=O)C3CCC4C(C3)OC3(CC(OC(=O)/C=C/c5ccccc5)C(C)CO3)C43CO3)OC(C)C(O)C2OC(C)=O)C1O (centres undefined)	-20% (inactive)
CCCCC(CC)CNP(=S)(NCC(CC)CCCC)NCC(CC)CCCC (centres undefined)	-3% (inactive)
Oc1c(-c2ccccc2)cc(-[n+]2c(-c3ccccc3)cc(-c3ccccc3)cc2-c2ccccc2)cc1-c1ccccc1	97% (active)
Cc1ccc([C@H]2N[C@@H]2c2ccccn2)cc1	-16% (inactive)
CC[CH2][Sn]([CH2]CC)([CH2]CC)[CH2]CCBr	98% (active)
O=[N+]([O-])c1cc(S(=O)(=O)F)ccc1S	-76% (inactive)
CCCCN(CCCC)CCc1ccc(OC(=O)c2ccc(N)cc2)cc1	27% (inactive)
Cc1ccc(C(=O)OC(C(=O)O)C(OC(=O)c2ccc(C)cc2)C(=O)O)cc1 (centres undefined) (tested in a mixture with another compound)	15% (inactive)
N#C[S-].[Ce+3].c1ccc(-c2ccccn2)nc1.c1ccc(-c2ccccn2)nc1.c1ccc(-c2ccccn2)nc1	63% (inactive)
Nc1nc(N)c(-c2ccc(Cl)c(Cl)c2)c(CCc2ccc(CNC(=O)c3ccc(S(=O)(=O)F)cc3)cc2)n1	-4% (inactive)
CC1C2C=CC1C(c1c3ccc(=O)c(O)c-3oc3c(O)c(O)ccc13)C2C(=O)O (centres undefined)	11% (inactive)
O=C(O)CN(CCN(CC(=O)O)CC(=O)O)CC(=O)O	8% (inactive)
O=S(=O)(F)c1ccc(Cl)cc1C[P+](c1ccccc1)(c1ccccc1)c1ccccc1	20% (inactive)
Oc1ccc2ccccc2c1O	13% (inactive)
COC1=[C]([Hg][Br])C(OC)OC1OC (centres undefined)	99% (active)
Nc1nc(CCl)cs1	-2% (inactive)
CCC(C)N1CN(c2ccccc2)C2(CCN(CCCC3(c4ccc(F)cc4)OCCO3)CC2)C1=O (centres undefined)	-9% (inactive)
COc1ccc(NP(=S)(Nc2ccc(OC)cc2)c2ccccc2)cc1	2% (inactive)
